From PubChem BioAssay
Only some compounds are listed: those with a hit (about 0.94% of all), similar ones and a draw of the others.
Mtb hypoxia inh = reduces hypoxia-regulated biosensor signal in M. tuberculosis; M. tuberculosis hypoxia-regulated fluorescent reporter, fluorescence; fluorescence inhibition, % (no concentration beside the values); 300,000 tested, 0.1% active; in the data active means fluorescence inhibition mostly above about 23%, no sharp cut-off; inactive means mostly below about 17%
PriA SSB inh = inhibitors of Klebsiella pneumoniae PriA binding to SSB C-terminal tail; 430,000 tested, 0.6% active; AID 1272365; inhibition, % at 33 µM; AlphaScreen SSBct-PriA binding, biotinylated peptide; in the data active means inhibition mostly above about 37%, no sharp cut-off; inactive means mostly below about 20%;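 further: plate controls were negative control peptide for no effect and reference peptide for full effect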
Vc quorum ag = quorum light induction in luxS cqsA deficient V. cholerae; 350,000 tested, 0.16% active; AID 588436; V. cholerae BH1578 lux reporter, luminescence, 6 h; activation, % at 18.7 µM; in the data active means activation mostly above about 9.7%, no sharp cut-off
MazF activator = activators of E. coli MazEF toxin-antitoxin RNase. P0AE70. FAM/BHQ RNA-DNA oligo cleavage fluorescence, 5 h. activation, % at 20 µM. 350,000 tested, 0.32% active. AID 504720; in the data active means activation above about 50%
Target sequence (P0AE70 whole entry, looked up): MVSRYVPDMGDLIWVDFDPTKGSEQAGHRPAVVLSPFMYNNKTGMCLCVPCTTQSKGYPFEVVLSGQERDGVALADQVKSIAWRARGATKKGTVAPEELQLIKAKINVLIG
* hit, by the source's call; i = inactive; . = not tested or not shown; + = active, no number; ! = not confirmed by another sample.

SMILES | Mtb hypoxia inh | PriA SSB inh | Vc quorum ag | MazF activator
O=C(CN(CCc1ccccc1)Cc1ccccc1)Oc1ccccc1P(=O)(O)O | -0.4 | 91.8* | -0.5 | 5.1
CCOc1ccc(-c2nc(COC(=O)c3nnn(-c4ccc(Cl)cc4)c3C)c(C)o2)cc1OC | . | -1.0 | . | .
CCc1cccc2sc(N(CCCN3CCOCC3)C(=O)c3ccc4c(c3)OCCO4)nc12 | . | 28.0* | . | .
CCOc1ccc(-c2nc(NC(=O)Cc3ccc(S(=O)(=O)C(C)C)cc3)sc2C)cc1 | . | -6.0 | . | .
Cc1ccc(Cn2c(SCC(=O)Nc3ncn[nH]3)nc3ccccc3c2=O)cc1 | . | 90.0* | . | .
N#Cc1ccc(-c2cccnc2)nc1SCC(=O)c1ccccc1 | -1.1 | -1.1 | i | +
CCOC(=O)Cc1csc(/C(=N\O)C(N)=O)n1 | . | -3.0 | . | .
O=C(NN=Cc1cc(O)ccc1Br)c1cccnc1 | . | 45.6* | . | .
Cc1ccc(=O)n(C(C)C(=O)Nc2ccccc2-c2csc(-c3ccccc3F)n2)n1 (stereo not drawn) | . | -12.0 | . | .
Cc1nnc(N2C(=O)C(O)=C(C(=O)c3ccco3)C2c2ccc(F)cc2)s1 (stereo not drawn) | . | -6.3 | -0.6 | 2.4
COC(=O)/C=C1\C(=O)N(c2nc3ccccc3s2)C(=S)N1c1ccc(F)cc1 | 0.6 | -7.6 | -0.6 | 57.7*
CN(C)CCOc1ccc(-c2c(-c3ccsc3)sc3ccccc23)cc1 | . | 17.1 | i | -5.8
COc1ccc(CC(=O)NCCc2ccc3c(c2)CCCN3C)cc1 | . | 9.0 | . | .
O=S(=O)(c1cccc2nonc12)N1CCN(c2ccccc2F)CC1 | 18.4 | -9.3 | i | 2.7
O=C(/C=C/c1cn(CC(O)CN2CCCCC2)c2ccccc12)c1cccs1 (stereo not drawn) | 6.1 | 10.8 | -0.3 | 13.5
O=C(Cn1cnc2c(-c3ccccc3)csc2c1=O)NCCCc1ccccc1 | . | -8.0 | . | .
O=C(Cn1cnc2ccccc2c1=O)Nc1cc(-n2cccn2)ncn1 | . | -3.0 | . | .
CN(C)c1ccc(NC(=S)NC23CC4CC(CC(C4)C2)C3)cc1 | 19.5 | 45.1* | -0.5 | -26.7
O=C(NCc1ccco1)NC1CC(=O)N(c2ccc3c(c2)OCCO3)C1 (stereo not drawn) | . | 15.0 | . | .
CN1CCCc2cc(C(CNC(=O)C(=O)Nc3nccs3)N3CCCCC3)ccc21 (stereo not drawn) | . | -9.0 | . | .
CCOC(=O)c1c(NS(=O)(=O)c2ccccc2)n(CCc2ccccc2)c2nc3ccccc3nc12 | . | 43.8 | . | .
Brc1ccc(-c2nn3c(-c4ccccn4)nnc3s2)o1 | 2.2 | 92.9* | i | 0.0
CCCCOc1cccc(C2C(C(=O)c3ccc(C)o3)=C(O)C(=O)N2c2nnc(C)s2)c1 (stereo not drawn) | 6.2 | 1.1 | -1.7 | 154.5*
COc1ccc(N/C=C2\CCOC2=O)cc1 | -4.8 | . | -4.1 | -6.8
COc1cccc(N/C(N)=N/c2nc(CSc3ccccn3)cc(=O)[nH]2)c1 | 8.6 | . | . | .
SMILES | Mtb hypoxia inh | PriA SSB inh | Vc quorum ag | MazF activator
CS(=O)(=O)c1ccc(C(=O)N(CCCn2ccnc2)c2nc3ccccc3s2)cc1 | . | -1.0 | . | .
COc1ccc(-c2cc(=O)n(-c3nc4ccccc4[nH]3)[nH]2)cc1 | 9.2 | 40.4* | i | -0.9
CC(=O)Nc1cccc2c1C(=O)N(c1ccc(C)cc1)C2=O | -5.2 | -19.6 | 16.7* | 1.5
COc1ccc(CCNC(=O)c2ccc(Cl)cc2)cc1 | 36.7* | -11.3 | -1.6 | -5.8
O=[N+]([O-])c1ccccc1N1CCN(c2ccc([N+](=O)[O-])c3cccnc23)CC1 | . | 75.4* | . | .
O=C(c1ccco1)N1CCN(S(=O)(=O)N2CCCCC2)CC1 | . | 0.0 | . | .
O=C(CCc1ccc(C(F)(F)F)cc1)N(CCc1cccs1)C1CC1 | . | 7.0 | . | .
O=c1[nH]c(SCc2cccnc2)nc2c1cnn2-c1cccc(Cl)c1 | . | -6.0 | . | .
CC(=O)Nc1cc(N=Cc2ccc(O)cc2O)c(Cl)cc1Cl | 7.3 | 3.8 | -0.3 | 129.7*
CC(C)=CCc1cc(-c2oc3cc(O)cc(O)c3c(=O)c2O)ccc1O | . | 26.6 | -0.3 | 57.4*
O=C(Nc1cnn(C[C@H]2COc3ccccc3O2)c1)Nc1c(F)cccc1F | . | 0.0 | . | .
O=C(Cc1cc(-c2ccc3c(c2)OCCO3)on1)Nc1nc2ccccc2s1 | . | -12.0 | . | .
O=[N+]([O-])c1cc(F)c(N2CCc3ccccc3C2)cc1N1CCCC1 | . | 52.4 | . | .
CCOc1ccc2nc(NC(=O)c3ccc(OC)c(S(=O)(=O)N4CCOCC4)c3)sc2c1 | -3.0 | -7.8 | 44.4* | 6.6
CC/C(=N/Nc1cccc(C)c1)c1cnnc(SC)n1 | . | . | -0.3 | 287.4*
COc1ncc(NC(=O)c2ccc3c(c2)OCO3)c(OC)n1 | . | 16.0 | . | .
CN1C=CC=C/C1=C(/C#N)c1nc(-c2ccc(Cl)cc2)cs1 | . | 134.0* | . | .
COC(=O)Cn1c(=NC(=O)CSCC(=O)NC2CCCCC2)sc2cc(OC)ccc21 | . | -7.7 | -0.4 | -6.2
CC(=O)Nc1ccc(C)cc1S(=O)(=O)N1CCc2nc3ccc(Cl)cn3c(=O)c2C1 | . | -9.0 | . | .
O=C(COC(=O)C1COc2ccccc2O1)Nc1cccc(F)c1 (stereo not drawn) | 27.6* | 1.8 | i | 7.2
COc1ccc(OC)c(NC(=O)CSCC(=O)O)c1 | 5.9 | -15.7 | 16.7* | 5.9
CCCOCc1ccc(O)c2ncccc12 | 17.2 | 53.5* | -0.3 | -2.4
O=C(c1ccccc1Cl)N1CC(n2cc(-c3ccccc3)nn2)C1 | . | -16.0 | . | .
O=C(c1cncc(Br)c1)N1CC(S(=O)(=O)c2ccc(F)cc2)C1 | . | -10.0 | . | .
Cc1ccc(CNC(=O)Cn2c(CO)c[nH]c2=S)cc1 | . | 4.0 | . | .
SMILES | Mtb hypoxia inh | PriA SSB inh | Vc quorum ag | MazF activator
COc1ccc(OC)c(NC(=O)CS(=O)(=O)c2ccccc2)c1 | 9.0 | 6.7 | -0.3 | 4.5
Cc1ccc(CCNC(=O)c2coc3nc4ccccc4nc23)cc1 | -3.4 | 0.3 | -5.6 | 90.2*
C/[N+]([O-])=C\c1ccc2ccc3cccnc3c2n1 | . | 153.5* | . | .
COc1ccc2c(c1)c1nnc(-c3ccc(C)c(C)c3)c-1cn2Cc1ccccc1OC | . | -10.0 | . | .
O=c1cc(-c2ccccn2)[nH]c(-c2ccccn2)c1 | . | 96.0* | . | .
Cc1ccc(OCc2nc(C#N)c(N3CCN(c4ccccc4)CC3)o2)cc1 | . | 74.2* | . | .
CCOC(=O)N1CCN(S(=O)(=O)c2ccc(C(=O)Nc3sc4c(c3C(=O)OC)CCN(C)C4)cc2)CC1 | 1.3 | 4.8 | -0.5 | 295.4*
O=S(=O)(Nc1cccc2cccnc12)c1ccccc1 | . | -4.2 | -0.2 | 1.8
CN(C)c1ccc(/C=N\NC(=O)/C=C\C(=O)O)cc1 | . | -2.0 | . | .
O=C(COc1ccccc1Cl)Nc1ccc(S(=O)(=O)N2CCOCC2)cc1 | 4.7 | -11.0 | i | 4.1
CC(C)OC(=O)CSc1ccc([N+](=O)[O-])cc1[N+](=O)[O-] | . | 59.0* | . | .
N=c1n(CC(=O)c2ccc([N+](=O)[O-])cc2)c2ccccc2n1Cc1ccc(Cl)cc1 | 2.4 | 4.5 | -0.1 | 177.8*
O=C(Nc1ncccn1)c1ccc([N+](=O)[O-])o1 | 7.1 | -0.7 | . | 91.5*
CC1CN(c2ccc([N+](=O)[O-])c3cccnc23)CC(C)N1 (stereo not drawn) | 8.2 | 38.3* | 13.3 | 9.7
COc1ccc(OCC(=O)NCCc2ccc3c(c2)CCCN3C)cc1 | . | 71.2 | . | .
COc1cccc2cc(-c3nc(-c4cccs4)cs3)c(=O)oc12 | 13.4 | -34.6 | -7.1 | 99.0*
CCOC(=O)c1c(NC(=O)CN2C(=O)N(C)C3(CCCCC3)C2=O)sc(C(=O)N(C)C)c1C | 24.7* | -13.2 | -0.3 | 4.9
CCCCCCNC(=O)c1c(O)c2cccc3c2n(c1=O)CCC3 | 6.8 | -1.3 | 16.7* | -0.2
